Test [1] is described as follows: NCI Yeast Anticancer Drug Screen. Data for the rad50 strain (AID 155).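 Also: 0% = growth of vehicle-only cultures of the same strain.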 To be noted: S. cerevisiae rad50 strain growth inhibition; at 50.0 µM; stronger effect = higher value. The procedure, abridged:
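Vehicle-treated cultures provide the reference for the growth inhibition reported for compound-exposed, repair-deficient yeast.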

A short description of test [2]: NCI Yeast Anticancer Drug Screen. Data for the mec2-1 strain (AID 157). To be noted: S. cerevisiae mec2-1 strain, at 50.0 µM, stronger effect = higher value. A digest of the protocol: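 Each compound was tested on mec2-1 yeast, a strain altered in DNA damage repair or cell cycle control. Growth inhibition is reported relative to vehicle.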
Test [3] in a line: NCI Yeast Anticancer Drug Screen. Data for the sgs1 mgt1 strain (AID 161).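 Also: 0% = growth of cultures given vehicle only.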 To be noted: S. cerevisiae sgs1 mgt1 strain, at 50.0 µM, stronger effect = higher value. A digest of the protocol:
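Genetically altered yeast, compound exposure, growth inhibition relative to vehicle.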

A short description of test [4]: NCI Yeast Anticancer Drug Screen. Data for the cln2 rad14 strain (AID 165).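 Also: 0% = growth equal to vehicle treated cultures.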 The note with it: S. cerevisiae cln2 rad14 strain, at 50.0 µM, stronger effect = higher value. A digest of the protocol: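 Test compounds were added to cln2 rad14 yeast cultures; inhibition of growth was then determined by comparison with vehicle treatment.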
A short description of test [5]: NCI Yeast Anticancer Drug Screen. Data for the bub3 strain (AID 167). The note with it: S. cerevisiae bub3 mutant strain, at 50.0 µM, stronger effect = higher value. A digest of the protocol:
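Mutant yeast screening strain plus compound; vehicle-treated cultures serve as the 0% inhibition reference.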

Test [6] can be described thus: NCI Yeast Anticancer Drug Screen. Data for the mlh1 rad18 strain (AID 175). The note with it: S. cerevisiae mlh1 rad18 strain growth inhibition; at 50.0 µM; stronger effect = higher value. The procedure, abridged: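 Inhibition values reflect reduced growth of mutant yeast versus vehicle-treated controls following compound exposure; the mutations affect DNA damage repair.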

About 79,000 compounds went through this panel and 15% of them were active in at least one assay; those are over-represented in the sample as a whole. Unmarked numbers belong to inactive results. Activity calls are given as the source filed them. Rule as the data show it: active = growth inhibition above about 70%; inactive = the rest.

This passage reports growth inhibition results from PubChem BioAssay (NCI).

In the case of `O=CN(Cc1ccccc1)Cc1ccccc1`, the growth inhibition in test [1] is 5.15%; in test [2] it was 8.2%; in test [3] it was 3.65%; in test [4], 0.95%; in test [5], -3.8%; in test [6], -12.6%.
For `COc1cc2c(cc1OC)C(C(CO)CO)N(CC(O)CCl)CC2` (stereo unspecified), the growth inhibition in test [1] was -25.6%; in test [2], -16.1%; in test [3] it was -26%; in test [4] it was -6.65%; in test [5], -13.9%; in test [6] it was -30.8%.
For `CCN(CC)CCOc1ccc(/C=C(\C#N)c2ccc(OCCN(CC)CC)cc2)cc1`, the growth inhibition in test [1] was 56.5%; in test [2] it was 28.6%; in test [3], 30.4%; in test [4], 56%; in test [5], 24.1%; in test [6] it was 18%.
With `CC(=O)N1CCC(=O)/C(=C/c2ccccc2)C1`, the growth inhibition in test [1] was 4.95%; in test [2] it was 0%; in test [3], 32%; in test [4], 15.9%; in test [5] it was 17.6%; in test [6], 44%.
For the compound `N#CNC(N)=Nc1ccc(Cl)cc1`, the growth inhibition in test [1] is 5.35%; in test [2], 7.5%; in test [3], -27.9%; in test [4] it was 19.6%; in test [5] it was -19.6%; in test [6], -17.4%.
Take `CN1CCCC(C(O)c2ccccc2)S1(=O)=O` (stereo unspecified): the growth inhibition in test [1] was 17.2%; in test [2], 23.4%; in test [3] it was -1.3%; in test [4] it was 9.65%; in test [5] it was 29.4%; in test [6], 14.3%.
Turning to `Cc1cc([N+](=O)[O-])cnc1Cl`, the growth inhibition in test [1] was -14.1%; in test [2] it was -22.2%; in test [3] it was -11.6%; in test [4], -15.9%; in test [5] it was 12%; in test [6], -16.8%.
As to `CCCCCCCCCCCCCCCCOC(=O)/C=C/c1ccccc1`, the growth inhibition in test [1] is -8.35%; in test [2], -2.35%; in test [3], -7.45%; in test [4], -8.55%; in test [5], -12.3%; in test [6], 9.1%.
With `O=C(O)C(=O)Cc1ccc(Br)cc1[N+](=O)[O-]`, the growth inhibition was 5.45% in test [1]; -6.6% in test [2]; 1.8% in test [3]; -3% in test [4]; 1.45% in test [5]; 12.2% in test [6].
For the compound `Cc1cc(S(=O)(=O)Nc2nc3ccccc3[nH]2)c(S)cc1Cl`, the growth inhibition in test [1] is 19.9%; in test [2], 13.2%; in test [3], 23.9%; in test [4], 23.4%; in test [5], 5.55%; in test [6], 40.6%.
With `CCCCCC(/C=C/[C@@H]1[C@H]2CC(=O)O[C@H]2C[C@H]1N1CCOCC1)OC1CCCO1` (stereo partly specified), the growth inhibition in test [1] is 0.2%; in test [2] it was -6.3%; in test [3], 11.8%; in test [4] it was -35.1%; in test [5] it was -29.6%; in test [6], 11.8%.
Take `Cc1cc(C(C)(C)C)cc(Cc2cc(C(C)(C)C)cc(Cc3cc(C(C)(C)C)cc(C)c3O)c2O)c1O`: the growth inhibition in test [1] is -25.8%; in test [2], -4.75%; in test [3], -43.3%; in test [4], -13.3%; in test [5] it was -0.6%; in test [6], -24%.
Consider `O=C(O)c1cnc(Cl)c(Br)c1`, for which the growth inhibition in test [1] is -12.1%; in test [2], -3.35%; in test [3] it was 6.7%; in test [4] it was -17.9%; in test [5], -27.1%; in test [6] it was 2.5%.
As to `O=C(O)C(F)(F)C(F)(F)C(F)(F)C(F)(F)C(=O)O`, the growth inhibition in test [1] was -1.85%; in test [2], -2.95%; in test [3], -37.8%; in test [4], -28.3%; in test [5], -45.8%; in test [6], -22.8%.
Take `COc1ccc2ccc3c4c(c(=O)[nH]c3c2n1)CCC4`: the growth inhibition in test [1] was 44%; in test [2] it was 28.8%; in test [3] it was 33.7%; in test [4] it was 2.55%; in test [5], 9.95%; in test [6], 30.9%.
Regarding `COc1ccc(-c2c(C(C)=O)c(C)n(C3OC(CO)C(O)C(O)C3O)c(=S)c2C#N)cc1` (stereo unspecified), the growth inhibition in test [1] was 15.9%; in test [2], 34.2%; in test [3], 31.8%; in test [4], 34%; in test [5], 26.2%; in test [6], 49%.
For `CCC/C=N\NS(=O)(=O)c1ccc(NC(C)=O)cc1`, the growth inhibition in test [1] was 4.65%; in test [2] it was -28.4%; in test [3] it was 11.6%; in test [4] it was 12.6%; in test [5], -43.7%; in test [6], 27.2%.
Turning to `O=C(Cn1c2c(c3ccccc31)CCCC2)N1CCCCC1`, the growth inhibition was -40.5% in test [1]; -74% in test [2]; -31.2% in test [3]; -22.2% in test [4]; -8.6% in test [5]; -26.2% in test [6].
On to `SC1(S)CCCN(Cc2ccccc2)C1`, for which the growth inhibition in test [1] is 8.55%; in test [2], 19.2%; in test [3] it was 42.8%; in test [4] it was 35.6%; in test [5], 44%; in test [6], 37.8%.
Turning to `O=C1OC(c2ccccc2)C=C1Nc1ccccc1` (stereo unspecified), the growth inhibition is 9.55% in test [1]; 12.4% in test [2]; -3.05% in test [3]; -12.1% in test [4]; 17% in test [5]; 9.4% in test [6].
With `CCCCCCCCCCOC(=O)Nc1cccc(O)c1`, the growth inhibition was 29.8% in test [1]; 92.8% (active) in test [2]; 95.4% (active) in test [3]; 18.9% in test [4]; 96.9% (active) in test [5]; 86.5% (active) in test [6].
